Compound activity as filed in PubChem BioAssay.
HIV RNase H inh-1: HIV-1 RT RNase H inhibitors, primary screen, biochemical, fluorescence; Gag-Pol polyprotein (Human immunodeficiency virus type 1 group M subtype B (isolate …; RT-RNase H RNA/DNA duplex cleavage; inhibition, % at 10 µM; 65,000 tested, 1.9% active; AID 565, 2006; in the data active = inhibition above about 50%
HIV RNase H inh-2: HIV-1 RT RNase H inhibitors, retest, confirmation, biochemical | shares compounds with HIV RNase H inh-1 | AID 651, 2007 | Recombinant RT RNase H, fluorescent RNA/DNA duplex cleavage | 1,000 tested, 39% active | inhibition, % at 10 µM; in the data active = inhibition above about 48%; inconclusive = no clear call, values can overlap the other calls
* hit, by the source's call; ? = inconclusive. The entries come from a sample that favours hits as a whole.

SMILES	HIV RNase H inh-1	others
O=C1c2ccccc2C(=O)N1CCN1CCCCC1	1.9
CSC1=C(C#N)C(c2ccc(C(C)C)cc2)CC(=O)N1 (configuration not stated)	-12.7
COc1ccc(OC)c(C2CC(=O)N3CN(c4ccccc4)CSC3=C2C#N)c1 (configuration not stated)	4.0
Cc1ccc(Cn2c(SCC(C)C)nc3c2c(=O)[nH]c(=O)n3C)cc1	86.8*	HIV RNase H inh-2=57.8*
Cc1ccc(-c2nnc(Nc3ccccc3)o2)cc1	1.2
O=C1C2CC=CCC2C(=O)N1c1n[nH]c(Cc2ccccc2)n1 (configuration not stated)	0.9
CCn1c(NC(=O)Nc2ccccc2OC)nc2ccccc21	13.2
O=C(CSc1nnc(-c2ccc(F)cc2)o1)Nc1ccc(S(=O)(=O)N2CCCC2)cc1	-40.0
O=C(Nc1ccccc1)Nc1ccccn1	-9.9
CCC(=O)N(Cc1cc(=O)[nH]c2ccccc12)c1cccc(C)c1	69.8*	HIV RNase H inh-2=1.6
COc1ccc(C2C(C(=O)NCC3CCCO3)c3cc(OC)c(OC)cc3C(=O)N2C)cc1OC (configuration not stated)	0.7
Cn1c(=O)cc(OCC(=O)N2CCC(N3CCCCC3)CC2)c2ccccc21	-9.6
CCOC(=O)c1sc(NC(=O)CSc2nnc3c4ccccc4n(CC)c3n2)nc1C	74.0*	HIV RNase H inh-2=42.0
COc1cc(-c2ccc(NC(=O)CN3CCCCC3)c(OC)c2)ccc1NC(=O)CN1CCCCC1	-2.3
COc1ccc(C2C(C(C)=O)=C(C)N=c3s/c(=C\c4ccco4)c(=O)n32)c(OC)c1 (configuration not stated)	-0.7
COc1cccc(C(=O)OCC(=O)Nc2ccccc2N2CCOCC2)c1	-0.9
CCCCN1CC(C(=O)NC2CCCCC2)CC1=O (configuration not stated)	-8.3
C[C@@](Cc1ccc(O)c(O)c1)(NN)C(=O)O	3.3
Cc1ccc(-n2c(=O)[nH]cc(C(=O)Nc3ccc4c(c3)OCO4)c2=O)cc1C	-8.2
Cn1c(-c2ccc3c(c2)OCO3)cnc1NC(=O)CCC(=O)NCCc1ccccc1	84.2*	HIV RNase H inh-2=41.7
CCc1ccccc1N(CC(=O)N1CCN(c2ccccc2)CC1)S(C)(=O)=O	20.3
CCOc1ccc2[nH]c(=O)c(CN(CCO)C(=O)CC)cc2c1	2.7
CCCN1C2CCCC1CC(NC(=O)c1cc(OC)c(OC)c(OC)c1)C2 (configuration not stated)	1.2
COCCNS(=O)(=O)c1cccc2cccnc12	-40.3
O=C(CSc1ncc(-c2ccc(F)cc2)[nH]1)NCc1ccco1	-4.3
SMILES	HIV RNase H inh-1	others
O=C(C1CCN(S(=O)(=O)c2cccs2)CC1)N1CCc2ccccc2C1	-14.8
COC(=O)c1ccc(N2CCOCC2)c(NC(=O)Nc2cccc(OC)c2)c1	87.2*	HIV RNase H inh-2=-2.3
O=C(Nc1nnc(-c2ccccc2)o1)c1ccc(Cl)cc1	1.1
CCN(CC)S(=O)(=O)c1ccc(NC(=O)Cn2c(=O)oc3ccccc32)cc1	-7.1
Cc1sc2nc(SCC(=O)NCc3ccco3)[nH]c(=O)c2c1C	-1.7
COC(=O)[C@H](CCSC)NC(=O)Nc1cc(C)ccc1C	-4.8
O=C(NCCCn1ccnc1)c1cc(-c2cccs2)on1	-19.0
CCOC(=O)C1=C(C)N=c2s/c(=C3\C(=O)Nc4ccccc43)c(=O)n2C1c1ccc2c(c1)OCO2 (configuration not stated)	85.9*	HIV RNase H inh-2=67.3*
Cc1nnc(SCC(=O)N2CCCCC2)s1	-8.5
CC(C)(C)c1csc(NC(=O)Cn2c(=O)oc3ccccc32)n1	87.6*	HIV RNase H inh-2=21.2
COc1ccccc1NC(=O)c1cc(Sc2nncn2C)nc2ccccc12	4.7
O=c1[nH]c2cc3c(cc2cc1CN(CC1CCCO1)S(=O)(=O)c1ccccc1)OCCO3 (configuration not stated)	-8.8
CC(C)CC(=O)Nc1ccccc1-c1nnn(CC(=O)N2CCOCC2)n1	-13.4
Cc1nc2ncnn2c(C)c1Cc1ccc(Cl)cc1F	-14.8
O=C(CSc1ncnc2sc3c(c12)CCCCC3)NCc1ccco1	-12.4
COc1ccc(C2C(=O)N(C3CCCCC3)CC(=O)N2CCc2ccccc2)cc1OC (configuration not stated)	-5.4
N#Cc1c(NC(=O)CSCC(=O)O)sc2c1CCCC2	-3.5
CN1C(=O)N(c2ccccc2)C(Nc2nncs2)C1(C)C (configuration not stated)	-3.4
CCCc1nnc2n1N=C(c1ccc(-c3cc(Cl)ccc3Cl)o1)CS2	41.7
COc1cc(N2CN=c3s/c(=C\c4ccccn4)c(=O)n3C2)cc(OC)c1OC	-20.2
CCOC(=O)CCc1c(C)nc(SCC(=O)O)c(C#N)c1C	70.3*	HIV RNase H inh-2=11.7
N#CC1=C(N)SC(N)=C(C#N)C1CCc1ccccc1	71.9*	HIV RNase H inh-2=1.9
CCOC(=O)c1c(NC(=O)c2nn(CC)cc2Br)sc(C)c1C	93.6*	HIV RNase H inh-2=1.3
CCn1c2ccccc2c2nnc(SCC(=O)c3ccccc3)nc21	2.5
CCOC(=O)c1cnc(SCC(=O)Nc2ccc(NC(=O)CC)c(OC)c2)nc1N	-9.7
SMILES	HIV RNase H inh-1	others
O=C(OCN1C(=O)c2ccccc2C1=O)C1CCCCC1	-29.9
Cc1cccc(/N=C/c2c(O)n(-c3cc(Cl)ccc3N3CCOCC3)c(=O)c3ccccc23)n1	-3.5
COC(=O)c1ccccc1NC(=O)CN1C(=O)C2CCCN2c2ncc(Cl)cc21 (configuration not stated)	60.1*	HIV RNase H inh-2=?
COc1cc(OC)c(C2CC(=O)N3CN(c4ccccc4C)CSC3=C2C#N)cc1OC (configuration not stated)	76.5*	HIV RNase H inh-2=72.3*
CC(C)c1cc(NCCCN2CCOCC2)n2c(nc3ccccc32)c1C#N	1.7
CCOc1ccccc1-c1nn2c(Cc3ccccc3)nnc2s1	-39.0
CCOC(=O)c1sc(NC(=O)CSc2ncn[nH]2)c(C#N)c1C	2.9
Clc1ss/c(=N\c2ccccn2)c1Cl	67.8*	HIV RNase H inh-2=41.1
c1ccc2[nH]c(SN3CCOCC3)nc2c1	90.6*	HIV RNase H inh-2=66.1*
O=C(Nc1ccc(-c2nc3ccccc3[nH]2)cc1)c1ccco1	-10.2
O=C1C/C(=C/NCc2ccccc2)C(=O)N1	-6.5
N#Cc1nc(-c2ccc(OCc3ccc(Cl)cc3)cc2)oc1NCc1cccnc1	76.1*	HIV RNase H inh-2=64.8*
NC(=O)c1cc(S(=O)(=O)NC2CCCCC2)co1	-23.2
O=C(O)[C@H](Cc1ccccc1)NC(=O)N1CCOCC1	-4.4
O=C(CSc1nc2ccccc2[nH]1)NCCN1CCCCC1	-12.9
CCn1ncc(Br)c1C(=O)Nc1sc2c(c1C(N)=O)CCC2	0.7
N#Cc1c(N)sc(=S)c2c1CCCCC2	57.9*	HIV RNase H inh-2=9.1
CCOc1ccc(C2C(C#N)=C(N)SC(N)=C2C#N)cc1OCC	37.6
COC(=O)c1ccc(COC(=O)c2ccc(-n3cnnn3)cc2)o1	-21.8
COc1cccc(C2C3CN(C)CC=C3C(C#N)=C(N)C2(C#N)C#N)c1OC (configuration not stated)	-0.1
O=C(c1cc2nc3c(c(C(F)(F)F)n2n1)CCc1ccccc1-3)N1CCN2CCCC2C1 (configuration not stated)	-24.0
Cc1ccc(-c2nnn(CC(=O)NCCc3ccc4c(c3)OCO4)n2)o1	-7.8
CN(C)c1ccc(C(CC(=O)O)NC(=O)c2ccc(Cl)cc2)cc1 (configuration not stated)	-0.5
CCCN(C(=O)c1cccs1)c1nnc(-c2ccncc2)s1	-11.1
